For 22 molecules, outcome results are on record in PubChem BioAssay (EPA / NIEHS).

Active and inactive are the calls of the source. How the source made its calls: active means hit-call score of the fitted dose curve at least 0.9, where 1 is the maximum; inactive means score below 0.9.

The nature of the experiment: ATG_Sox_CIS: Attagene CIS-FACTORIAL HepG2 Assay for human SRY-box transcription factor (SOX) (AID 2282960). The conditions noted are these: HepG2 Attagene cis-factorial SOX reporter, mRNA; actives raise or lower the signal. In a few lines: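 Gain- or loss-of-signal endpoint, fitted bidirectionally with DMSO as negative control. Based on reporter mRNA from transfected HepG2 cells harvested 24 h post-treatment and quantified via RT-PCR and capillary electrophoresis.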
With `Cn1c(-c2ccccc2)cc(-c2ccccc2)[n+]1C`, the result was inactive.

`CC(C)C1(C)N=C(c2ncccc2C(=O)O)NC1=O` (configuration not stated): the outcome was inactive.

On to `COc1ccc(-c2ccccc2)cc1NNC(=O)OC(C)C`, for which the molecule was classed as inactive.

`CC(C)=CC1C(C(=O)OCc2coc(Cc3ccccc3)c2)C1(C)C` (configuration not stated): the molecule was called inactive.

As for `CCSC(=O)N1CCCCCC1`, the result was inactive.

Regarding `COc1cc(Cl)c(OC)cc1Cl`, the molecule was called inactive.

With `OC(c1ccc(Cl)cc1)(c1ccc(Cl)cc1)C(Cl)(Cl)Cl`, the result was inactive.

With `CCOP(=O)(OCC)Oc1nc(Cl)c(Cl)cc1Cl`, the molecule was classed as inactive.

Turning to `COC(=O)N(C(=O)N1CO[C@@]2(C(=O)OC)Cc3cc(Cl)ccc3C2=N1)c1ccc(OC(F)(F)F)cc1`, the outcome was inactive.

Turning to `Cc1nc(N(C)C)nc(OC(=O)N(C)C)c1C`, the molecule was called inactive.

`CC(C)N1C(=O)c2ccccc2NS1(=O)=O`: the call was inactive.

As to `Nc1c(Cl)c(Cl)nc(C(=O)O)c1Cl`, the molecule was classed as inactive.

As to `CC1(C)C(C=C(Cl)Cl)C1C(=O)OC(C#N)c1cccc(Oc2ccccc2)c1` (configuration not stated), the result was inactive.

For `COC(=O)NS(=O)(=O)c1ccc(N)cc1`, the result was inactive.

In the case of `Cc1cc(C)nc(Nc2ccccc2)n1`, the molecule was classed as inactive.

Take `CNC(=O)Oc1cccc2ccccc12`: the result was inactive.

As to `O=C(O)c1c(Cl)ccc2cc(Cl)cnc12`, the molecule was classed as inactive.

Regarding `O=C1C2CC=CCC2C(=O)N1SC(Cl)(Cl)Cl` (configuration not stated), the molecule was called inactive.

Consider `Cc1cnc(C2=NC(C)(C(C)C)C(=O)N2)c(C(=O)O)c1` (configuration not stated), for which the molecule was classed as inactive.

`CCCCOCN(C(=O)CCl)c1c(CC)cccc1CC`: the call was inactive.

Turning to `COP(=O)(OC)O/C(C)=C/C(=O)N(C)C`, the result was inactive.

In the case of `CCC(C)n1c(=O)[nH]c(C)c(Br)c1=O` (configuration not stated), the molecule was called inactive.
